Hits are enriched below; roughly 7.7% of the tested compounds scored in any of these assays.
FMDV antiviral: foot and mouth disease virus antiviral activity | FMDV antiviral cell-based qHTS | Potency, µM (doses to about 57.9 µM), for the others: at the top dose activity change, negative = inhibition, actives largely listed as inhibitors | 410,000 tested, 1.2% active | AID 1159524; calls by dose curve; tested in HEK293T cells; also: read-out not given here; potency is read from the fitted curve at half-maximal effect; nearly all actives have a fitted effect of over 45% in size
Sm TGR inh: inhibitors of Schistosoma mansoni thioredoxin glutathione reductase. Potency, µM (series often up to 114 µM), without a hit: top-dose activity change, negative = inhibition, usual class: inhibitors. 360,000 tested, 3% active. purified TGR, DTNB reduction, TNB absorbance 405 nm. AID 485364. Q962Y6; also: potency is read from the fitted curve at half-maximal effect; nearly all actives have a fitted effect of over 60% in size
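First, TGR (20 nM dispensed) and NADPH were mixed with compound. Second, a 15 min room-temperature incubation followed. Third, further NADPH and then DTNB were added to start the reaction. Finally, TNB absorbance was monitored kinetically.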
Giardia FBPA inh: Giardia lamblia aldolase inhibition; purified Giardia FBPA; Potency, µM (highest dose often 59.6 µM), for the others: at the top dose activity, negative = inhibition, usual class: inhibitors; 290,000 tested, 0.71% active; also: potency is read from the fitted curve at half-maximal effect; nearly all actives have a fitted effect of over 55% in size
Target sequence (A8B2U2 whole entry, looked up): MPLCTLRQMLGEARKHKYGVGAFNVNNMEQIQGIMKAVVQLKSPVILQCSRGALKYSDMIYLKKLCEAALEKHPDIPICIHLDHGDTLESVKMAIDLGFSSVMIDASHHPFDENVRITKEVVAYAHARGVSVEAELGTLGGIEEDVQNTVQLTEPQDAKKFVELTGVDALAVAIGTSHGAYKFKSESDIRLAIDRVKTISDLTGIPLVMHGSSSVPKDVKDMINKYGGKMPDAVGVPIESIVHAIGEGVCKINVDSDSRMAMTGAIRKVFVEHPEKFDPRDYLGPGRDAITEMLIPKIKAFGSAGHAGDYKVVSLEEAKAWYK
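Giardia FBPA (40 nM reagent) was preincubated 10 min at RT with compound (up to 57.5 uM final), then substrate plus GAPDH/TPI/NAD/arsenate coupling system with diaphorase/resazurin was added; resorufin fluorescence (525/598 nm) was read after 20 min.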
Tb PYK inh: blocks Trypanosoma brucei pyruvate kinase; Q57TT1; TbPYK enzyme, Kinase-Glo Plus ATP luminescence, 45 min; Potency, µM (titrated, usually from 76.8 µM), inactives show at the highest dose activity, negative = inhibition, actives largely listed as inhibitors; 410,000 tested, 0.12% active; also: potency is read from the fitted curve at half-maximal effect; nearly all actives have a fitted effect of over 50% in size
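In this concentration-response screen, enzyme-free wells defined baseline while DMSO plates tracked drift. Each reaction combined TbPYK, substrate, compound and 130 uM ADP for 45 min at room temperature. Kinase-Glo Plus luminescence gave the signal.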
HCMV antiviral: human cytomegalovirus inhibition; activity change, negative = inhibition, % at 57.5 µM; 410,000 tested, 4.5% active; HFF cells, HCMV-luciferase reporter, 72 h; active compounds read low; in the data active = activity change below about -60%; inconclusive = no clear call, values can overlap the other calls; inactive = above about -39%
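HFF cells seeded 16 h at 37C, treated with compounds, infected with luciferase-reporter HCMV at MOI 1 PFU/cell; luciferase read at 72 h post infection, normalized to buffer-only and Salinomycin controls.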
RE007 growth inh: less growth of the S. pombe RE007 Vpr strain; S. pombe RE007 Vpr strain, BacTiter-Glo ATP luminescence, 24 h; Potency, µM (highest dose often 92.2 µM), for inactives: top-dose activity change, negative = less growth, most hits filed as inhibitors; 360,000 tested, 0.21% active; AID 651644; active = well fitted falling curve with a large enough effect; inconclusive = small, poorly fitted or top-dose-only effect; inactive = no such curve, though single readings can be large or run the other way; also: potency is read from the fitted curve at half-maximal effect; nearly all actives have a fitted effect of over 50% in size
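Fission yeast strain RE007, carrying one chromosomally integrated HIV-1 vpr copy, was seeded at OD 0.01 in PMG+AL medium with 23 nL pinned compound. After 24 h at 30 °C and 99% humidity, viability was read by BacTiter-Glo luminescence.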
Numbers without * were called inactive; ? = inconclusive; . = no result given; [ ] = dose if it differs, or a comment. Unless noted, calls follow the shape of the dose curve; as a rule, active = well fitted curve in the direction sought with a large enough effect; inconclusive = small, poorly fitted or top-dose-only effect, or another doubt; inactive = no such curve, though single readings can be large; an effect the other way counts as inactive or inconclusive. % is scaled to controls: 0 for no effect and ±100 for the full control effect.

SMILES	FMDV antiviral	Sm TGR inh	Giardia FBPA inh	Tb PYK inh	HCMV antiviral	RE007 growth inh
COc1ccc(OC)c(NC(=O)CSc2nccn2-c2cc(C)cc(C)c2)c1	0%	0%	.	2%	-6	.
Cc1ccc2c(c1)cc1c(=O)n(CC(=O)NC3CCCCC3)nc(C)n12	1%	-4%	.	0%	-23	.
N=c1oc2cc(O)ccc2cc1C(=O)Nc1ccc(Br)cc1	-16%	-13%	2%	-4%	-90*	-13%
Cc1ccc(CNC(=O)C(C)n2ccc3cc(S(=O)(=O)N4CCCC4)ccc32)cc1 (stereo not given)	2%	-1%	.	-2%	-28	.
Cc1[nH]c2ccccc2c1C(Nc1nccs1)c1ccncc1 (stereo not given)	-11%	40µM*	0%	7%	80	15%
COc1ccc(Br)cc1/C=C/C(=O)c1ccc(NC(C)=O)cc1	10µM*	-4%	8%	-7%	-98*	-10%
CCc1ccc(NC(=S)NC2CCN(Cc3ccccc3)CC2)cc1	-25%	-15%	5%	8%	-77*	10%
CCOC(=O)C1=C(c2ccccc2)OC(N)=C(C#N)C1c1ccc(Br)s1 (stereo not given)	-20%	40µM*	-7%	1%	-6	-24%
CC(=O)N1CCc2cc(S(=O)(=O)NCCC(=O)NCCc3ccc(Cl)cc3)ccc21	?	2%	1%	0%	-75*	-8%
Cc1c(Cl)cccc1NC(=O)Cn1c(=O)n(Cc2nc(-c3ccccc3)no2)c(=O)c2cc3c(cc21)OCO3	-21%	-8%	.	0%	12	.
COc1cc(OC)cc(-c2nnc(NC(=O)c3ccc4c(c3)OCCO4)o2)c1	-16%	12%	?	2%	-61*	11%
CC[n+]1c(/C=C/C=C/N(C(C)=O)c2ccccc2)sc2cc(OC)ccc21	?	-9%	-6%	?	-66*	-22%
COc1cccc2cc(C(=O)C3=C(O)C(=O)N(CCN4CCOCC4)C3c3ccc(Cl)cc3)oc12 (stereo not given)	-6%	40µM*	3%	-8%	13	0%
Cc1cc(C)n(C2CC(=O)N(c3cccc(Cl)c3)C2=O)n1 (stereo not given)	-12%	25µM*	-1%	0%	3	0%
Cc1cccc(CNC(=O)c2ccc(C)c(-n3c(C)nc4cccnc43)c2)c1	-3%	-2%	.	1%[15.4 µM]	?	.
CC1CN(C(=O)c2ccc(COc3ccccc3Cl)o2)CC(C)O1 (stereo not given)	5%	-15%	3%	4%	-10	-25%
COc1ccc(CCNC(=O)CSCc2nc(-c3ccc(OC)c(OC)c3)oc2C)cc1OC	-14%	-10%	.	-6%	-2	.
OCCN1CCN(c2ncnc3c2ncn3[C@H]2CN(Cc3ccc(F)cc3)C[C@@H](CO)O2)CC1	-4%	.	.	-29%	-10	7%[18.4 µM]
Cc1cc(Cl)ccc1NC(=S)NCCc1ccc(Cl)cc1	15%	4%	5%	2%	-83*	?
Clc1ccc(C2CC(c3ccccc3)Nc3ncnn32)cc1 (stereo not given)	-8%	-21%	3%	-5%	-9	-11%
Cc1ccc(C)c(Nc2nc3c(S(=O)(=O)c4ccc(Br)cc4)nnn3c3ccsc23)c1	-16%	-4%	.	5%	-95*	.
O=C(Nc1nnc(C2=COCCO2)o1)c1ccc([N+](=O)[O-])cc1	10%	-3%	.	-14%	-98*	6%
Cc1cc2c(=O)n(Cc3ccco3)c(SCC(=O)NCc3ccco3)nc2s1	8%	0%	1%	?	-1	-1%
O=C(Nc1ccccc1)C1=C[C@@H](C2CCCCC2)C[C@@H](OCc2ccc(CO)cc2)O1	3%	12%	-5%	-2%	-60*	-15%
CCOC(=O)C1=C(C)OC(=CC=Cc2ccccc2)C1=O	6%	.	.	2%	-6	-15%
SMILES	FMDV antiviral	Sm TGR inh	Giardia FBPA inh	Tb PYK inh	HCMV antiviral	RE007 growth inh
CCOC(=O)c1csc(NC(=O)c2ccc(S(=O)(=O)N(C)C)cc2)n1	.	-28%	2%	-10%	-63*	-6%
Cc1ccc(NC(=O)CC2Nc3cccc4cccc(c34)NC2=O)cc1 (stereo not given)	-13%	40µM*	.	-1%	20	.
CCCc1nc2ccccc2c(=O)n1/N=C/c1c(C)[nH]n(-c2ccc(C)cc2)c1=O	?	-10%	?	-6%	-12	16µM*
COc1cccc(-n2c(=O)c3ccccc3n3c(=S)[nH]nc23)c1	-13%	-3%	?	?	8	6%
COc1ccc(C=NNc2nc3c([nH]2)c(=O)n(C)c(=O)n3C)cc1	-11%	.	.	2%	21	7%
O=c1cc(-c2ccccc2)nc(Sc2ccc([N+](=O)[O-])cc2[N+](=O)[O-])[nH]1	16µM*	.	.	-16%	-34	6%
CCN=c1sc(C(=O)NCCc2ccccc2)cc(=O)n1CC	?	20µM*	2%	-12%	.	-6%
O=C(Nc1ccccc1C(=O)OCc1cc(=O)n2nc(C3CC3)sc2n1)c1cccc(F)c1	-21%	5%	.	0%	17	.
COc1ccc(C)cc1-n1nnc(-c2nc(-c3ccccc3Cl)no2)c1N	29%	-6%	.	-11%	-1	.
O=C(Nc1csc([N+](=O)[O-])c1)Nc1ccccc1Cl	-3%	-1%	-9%	-1%	-67*	-12%
N#CC(C#N)=C(Nc1ccc(F)cc1)SCc1cccc(Br)c1	1.8µM*	-14%	-4%	-9%	-99*	1%
CC(=O)Oc1cccc(N2C(=O)C3C4C=CC(CC4)C3C2=O)c1 (stereo not given)	-14%	45µM*	0%	8%	.	23%
COc1cccc(NC(=S)NCc2ccccc2)c1	120%	-25%	-5%	-3%	50	-13%
COC(=O)c1ccc(CN2CCC3(CCC(CNC(=O)c4ccccc4)O3)CC2)cc1 (stereo not given)	-11%	.	.	.	.	.
COc1ccc(C(=O)/C(C#N)=N/Nc2cccc([N+](=O)[O-])c2)cc1	?	.	-5%	5%	-98*	1%
O=C1NC(=O)C2C3C=CC(C12)C1C(=O)NC(=O)C31 (stereo not given)	.	.	.	.	17	.
CC(=NNC(=S)N(Cc1ccccn1)Cc1ccccn1)c1cnccn1	-6%	.	.	-26%	-98*	?
C[C@H](N)Cc1c[nH]c2ccc(O)cc12	-8%	.	-27%	.	.	.
O=C(Cc1n[nH]c(=O)[nH]c1=O)N/N=C/c1c(O)ccc2ccccc12	-11%	0%	13%	1%	2	1%
CCOCCCNC(=O)c1cc(=O)n(Cc2cccc(C)c2)c2ccccc12	-29%	-15%	3%	6%	-62*	1%

Source: PubChem (National Center for Advancing Translational Sciences (NCATS))
